Pf growth 96h: Primary qHTS for delayed death inhibitors of the malarial parasite plastid, 96 hour incubation | AID 504834, 2011 | P. falciparum luciferase reporter growth, 96 h | Potency, µM (highest dose often 28.7 µM), for the others: at the top dose activity change, negative = inhibition, actives largely listed as inhibitors | 320,000 compounds, 6.9% hits; note: potency is the fitted concentration of half-maximal effect
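Infected RBCs, 2% Hct / 0.05% parasitemia final; luciferase-reporter P. falciparum; cpd 96 h, 37 C, 5% CO2; luciferase detection reagent; luminescence.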
HCMV antiviral: qHTS Assay for inhibitors of the human cytomegalovirus (HCMV); HFF cells, HCMV-luciferase reporter, 72 h; stronger effect = lower value; 410,000 compounds, 4.5% hits; activity change, negative = inhibition, % at 57.5 µM; AID 1259415, 2018; in the data active = activity change below about -60%; inconclusive = no clear call, values can overlap the other calls; inactive = above about -39%
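Steps: HFFs plated, 16 h 37C; compounds added; HCMV-luciferase added to MOI 1 PFU/cell; 72 h 37C; OneGlo reagent, 5 min room temperature; luminescence read, normalized to controls.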
FBPA Giardia inh: qHTS Assay for Inhibitors of Fructose-1,6-bisphosphate Aldolase from Giardia Lamblia; Potency, µM (doses to about 59.6 µM), without a hit: top-dose activity, negative = inhibition, most hits filed as inhibitors; 290,000 compounds, 0.71% hits; AID 2451, 2010; A8B2U2; purified Giardia FBPA; note: potency is the fitted concentration of half-maximal effect; nearly all actives have a fitted effect of over 55% in size
Target sequence (A8B2U2 whole entry, looked up): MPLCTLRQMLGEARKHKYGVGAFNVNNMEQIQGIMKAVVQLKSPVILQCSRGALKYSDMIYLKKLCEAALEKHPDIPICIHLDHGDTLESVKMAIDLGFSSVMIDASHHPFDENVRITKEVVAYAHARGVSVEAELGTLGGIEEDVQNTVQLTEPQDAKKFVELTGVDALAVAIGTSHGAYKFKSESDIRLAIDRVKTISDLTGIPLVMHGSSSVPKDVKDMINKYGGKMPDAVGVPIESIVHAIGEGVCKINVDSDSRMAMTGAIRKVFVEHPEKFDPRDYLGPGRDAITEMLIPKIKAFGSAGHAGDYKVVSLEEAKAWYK
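40 nM FBPA preincubated 10 min at RT with compound (up to 57.5 uM final), then substrate plus GAPDH/TPI/NAD/arsenate coupling and diaphorase/resazurin added. Fluorescence read after 20 min at RT, 525/598 nm.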
Sm TGR block: qHTS Assay for the Inhibitors of Schistosoma Mansoni Peroxiredoxins; purified TGR, DTNB reduction, TNB absorbance 405 nm; Potency, µM (titrated, usually from 114 µM), for the others: at the highest dose activity change, negative = inhibition, hits mostly inhibitors; 360,000 compounds, 3% hits; note: potency is the fitted concentration of half-maximal effect; nearly all actives have a fitted effect of over 60% in size
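First, TGR (20 nM dispensed) and NADPH were mixed with compound. Second, a 15 min room-temperature incubation followed. Third, further NADPH and then DTNB were added to start the reaction. Finally, TNB absorbance was monitored kinetically.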
Pf growth 48h: Primary qHTS for delayed death inhibitors of the malarial parasite plastid, 48 hour incubation; P. falciparum luciferase growth in erythrocytes, 48 h; Potency, µM (top dose mostly 28.7 µM), for inactives: top-dose activity change, negative = inhibition, usual class: inhibitors; 310,000 compounds, 5.9% hits; AID 504832, 2011; note: potency is the fitted concentration of half-maximal effect
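Cell-based growth assay: transgenic P. falciparum expressing firefly luciferase, cultured in red cells within RPMI 1640 containing 0.5% w/v Albumax, 24 mM bicarbonate and gentamycin. A drop in luciferase activity indicates inhibition.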
An asterisk follows results filed as active; u = inconclusive; x = no result shown; [ ] = another dose, or the depositor's remark. This is a sample that favours compounds with a hit; in the whole collection about 14% have one here. Unless noted, calls come from the whole dose curve; as a rule, active = well fitted curve in the direction sought with a large enough effect; inconclusive = small, poorly fitted or top-dose-only effect, or another doubt; inactive = no such curve, though single readings can be large; an effect the other way counts as inactive or inconclusive. % is set by controls: 0 for no effect and ±100 for the full control effect.

SMILES | Pf growth 96h | HCMV antiviral | FBPA Giardia inh | Sm TGR block | Pf growth 48h
CCn1ncc(C2=NOC(C(=O)NCc3ccc(Cl)cc3)C2)c1C (centres undefined) | x | -80.8* | 0.9% | 2.1% | -0.7%
CCCCCCC(=O)N1CCN(c2cc3c(cc2F)c(=O)c(C(=O)O)cn3CC)CC1 | x | 10.8 | x | x | x
COc1cccc([C@@H]2Oc3ccc(OC)cc3C(=O)[C@H]2OC(=O)NCc2ccco2)c1 | x | x | -1.0% | x | x
CSc1cccc(NC(=O)CC(c2cccs2)N2Cc3ccccc3C2=O)c1 (centres undefined) | x | -8.9 | x | 27.0% | x
Nc1c2c(nc3cccc(Cl)c13)N(c1ccccc1)CC2 | 7.38µM* | 15.7 | 4.7% | -2.1% | 17.4%
Cc1ccc(CNC(=O)c2nnn(CC(=O)Nc3cc(C)cc(C)c3)c2N)cc1 | 2.08µM* | u | 0.1% | 0.1% | 36.3%
COc1ccc(NS(=O)(=O)c2cc(NC(=O)c3ccc(C)o3)ccc2N2CCCCC2)cc1 | u | -89.9* | 1.3% | -1.6% | 9.28µM*
COc1ccccc1C(O)c1ncc(-c2cccc3ccccc23)[nH]1 (centres undefined) | x | 60.7 | x | x | x
CCCc1nc2ccccc2c(C(=O)OCC(=O)NCc2ccc3c(c2)OCO3)c1CC | 8.28µM* | -7.5 | -2.6% | 11.9% | 10.4µM*
CCOc1ccc(-n2c(C)c(C(C)=O)c3cc(O)ccc32)cc1 | 15.2% | -61.7* | 6.4% | 2.3% | -17.6%
CC(C)(C)c1ccccc1NC(=O)NC1CCN(Cc2c(F)cccc2Cl)CC1 | u | u | -1.2% | 9.1% | 7.38µM*
Cc1ccc(N(CC(=O)NC2CCCC2)C(=O)CNC(=O)c2cccs2)c(C)c1 | u | -9.7 | 9.4% | 0.4% | -22.1%
O=C(Cn1c(-c2cccs2)cc2ccccc21)NCCCN1CCN(c2ccc(F)cc2)CC1 | x | -31.2 | x | -9.4% | x
Cc1ccc2c(c1C)NC(C)CC2C (centres undefined) | u | 13.0 | -29.4% | -9.4% | 13.1µM*
CC(=O)N1CCN(c2cc3c(cc2F)c(=O)c(C(=O)O)cn3C2CC2)CC1 | -88.7%[5.75 µM] | -24.3 | -10.2% | 2.8% | u
Cn1cc(C2CC(c3ccccc3)=NN2C(=O)c2ccccc2)c2ccccc21 (centres undefined) | 8.28µM* | -21.2 | 1.1% | 3.9% | 8.28µM*
CCOC(=O)c1c(NC(=O)COC(=O)Cc2ccccc2[N+](=O)[O-])sc(C(=O)N(C)C)c1C | -0.4% | -3.0 | x | -1.2% | u
Cc1nc2ccn(Cc3cccnc3)c(=O)c2cc1C(=O)NCc1ccc(Cl)cc1 | x | -18.7 | x | 11.7% | x
COc1ccc(-c2cc3nc(C)c(CCC(=O)N4CCN(c5ccccc5)CC4)c(C)n3n2)c(OC)c1 | x | 9.8 | x | 7.8% | x
CC(=O)N1CCN(C2c3cccc4cccc(c34)C2NS(=O)(=O)c2ccccc2)CC1 (centres undefined) | 13.2% | -9.5 | 10.6% | -7.9% | u
COc1ccc(-n2ccnc2CN2CCN(C3CCCC3)C(CCO)C2)cc1 (centres undefined) | 44.6% | -21.6 | 1.3% | 25.1µM* | -0.8%
Cn1cccc1C1CCCN1CC(=O)Nc1ccc(F)c(F)c1F (centres undefined) | x | -5.2 | x | x | x
C[C@H]1[C@@H](NS(=O)(=O)c2ccc(C(F)(F)F)cc2)CC[C@@]23CCCN2C(=O)CCC[C@@H]13 | x | -25.1 | x | x | x
CC(=O)OCC1O[C@@H](O[C@@H]2C[C@H]3C(C)(C)[C@H](OC(C)=O)CC[C@]3(C)[C@H]3CC[C@]45C[C@]4(CC[C@H]5[C@@H](C)C[C@@H](O)[C@H](O)C(C)(C)O)[C@@]32C)[C@H](O)[C@@H](O)[C@@H]1O (some centres undefined) | 5.86µM* | x | -8.0% | -19.5% | 11.7µM*
COc1ccc(-c2cc3nc(-c4ccc(Br)cc4)cc(C(F)(F)F)n3n2)cc1 | x | 8.3 | x | -8.7% | x
SMILES | Pf growth 96h | HCMV antiviral | FBPA Giardia inh | Sm TGR block | Pf growth 48h
O=C(Nc1ccc2c(c1)CCCN2C(=O)c1ccccc1)c1ccccc1Br | -6.7% | -70.2* | 3.2% | 10.5% | u
Cn1c(=O)c2[nH]c(-c3ccccc3Cl)c(O)c2n(C)c1=O | 13.1µM* | 6.8 | -12.4% | -24.8% | 4.65µM*
Cc1ccc2[nH]c(C)c(/C=C/c3cc[n+](C)cc3)c2c1 | 32.3% | -99.8* | -1.0% | -21.5% | u
Cc1ccc(N(C(=O)c2ccc(S(=O)(=O)N3CCOCC3)cc2)C2C=CS(=O)(=O)C2)cc1 (centres undefined) | 8.28µM* | -2.2 | 2.0% | -21.6% | -11.0%
CCC(C)(CC(=O)Nc1nccs1)c1ccccc1 (centres undefined) | -0.5% | -11.3 | 6.8% | -35.3% | x
CCOC(=O)c1ccc(NC(=O)CCc2nc(-c3ccc(C)cc3)no2)cc1 | 3.7µM* | -30.4 | 5.7% | 0.1% | u
CCOc1ccc(CNC(=O)c2ccc3c(c2)nc2n3CCC(C)C2)cc1OC (centres undefined) | x | u | x | -1.3% | x
Cc1nc(C(F)(F)F)ccc1C(=O)N1CCCCCC1(C)C(=O)NCC(C)C (centres undefined) | x | 23.0 | x | x | x
CCc1ccc(-n2c(SCc3ccccc3Cl)nc3[nH]ncc3c2=O)cc1 | x | -105.3* | x | 0.0% | x
COc1ccc(CN2CC(=O)N(c3ccccc3C)C2=S)cc1OC | 96.2% | 24.4 | 1.1% | 2.8% | 9.28µM*
CC1=C(n2c(=O)c(-c3ccccc3)nc3ccccc32)C(=O)Nc2ccccc2N1 | x | 16.9 | x | x | x
O=C(NCc1ccco1)C1CCN(c2nc3ccccc3n2Cc2ccc(F)cc2)CC1 | 10.4µM* | 2.4 | -0.1% | u | x
O=C(OC1CCOC1=O)c1cc(S(=O)(=O)N2CCOCC2)c(Cl)cc1Cl (centres undefined) | -25.2% | -1.7 | x | -2.2% | -20.5%
O=C(NC1CCN(C(=O)N2c3ccccc3Sc3ccccc32)CC1)c1ccccc1F | u | u | 0.4% | 16.1% | 2.94µM*
Cc1ccc(S(=O)(=O)N2C[C@H]3[C@H]4C(=O)N(Cc5ccccc5)C(=O)[C@H]4CC(=O)[C@H]3[C@@H]2c2ccccc2)cc1 | x | -24.9 | x | x | x
CCOc1ccc(N2C(=O)CC(N3CCC(O)(c4ccc(Br)cc4)CC3)C2=O)cc1 (centres undefined) | x | -28.8 | -0.2% | 0.0% | x
Cc1ccc(N(Cc2ccccc2)C(=O)c2cccc(S(=O)(=O)N3CCOCC3)c2)cc1 | 10.4µM* | -37.6 | x | 0.5% | 10.4µM*
CCN(CC)CCN(C(=O)CCS(=O)(=O)c1ccccc1)c1nc2cc(C)cc(C)c2s1 | u | -8.3 | -24.7% | u | u
COc1ccc(C(=O)Nc2c(Cl)cc(Cl)cc2C(=O)N2CCOCC2)cc1 | 2.6% | -9.0 | -0.8% | 28.5% | 13.8%
CCOC(=O)C(CCCOc1ccccc1C)C(=O)OCC | 9.28µM* | 3.2 | 16.9% | -4.3% | -21.7%
CCOC(=O)c1ccc(N2CCOCC2)c(NC(=O)c2ccc3c(c2)OCO3)c1 | u | 29.1 | 4.0% | -5.1% | u
COc1ccccc1-c1cc(C(F)(F)F)nc(S(=O)(=O)CCCC(=O)Nc2ccccc2F)n1 | x | -102.5* | x | -35.3% | x
